Test results published in the supplement of paper PMC4709259.
Counter-ions that a name gives are not always drawn. ± gives the standard deviation.

Key:
Jurkat [1] = test: mean cell size (FSC-A) relative to DMSO control (fraction of control); higher = larger cells; conditions: 48 h
Outline: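 Jurkat cells seeded at 600 cells/µl were incubated 1 h, then exposed for 48h to the Enzo Screen-Well FDA Approved Drug Library v2.0 at 25µM in 0.9% (v/v) final DMSO. Drugs that cut counts below 20% of controls were diluted 10-fold and retested, down to 25nM. Cell count and mean cell size (forward scatter area) were read on an Accuri C6 flow cytometer, relative to solvent-only controls. Plates held 6-12 controls; values are means of 3 biological replicates.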

Jurkat [2] = test: cell count relative to DMSO control (fraction of control); higher = more cells (less growth inhibition); conditions: 48 h

Row | Compound | mean cell size (Jurkat [1]) | cell count (Jurkat [2])
1 | COc1ccc(C[C@@H]2c3cc(OC)c(OC)cc3CC[N@+]2(C)CCC(=O)OCCCCCOC(=O)CC[N@@+]2(C)CCc3cc(OC)c(OC)cc3[C@H]2Cc2ccc(OC)c(OC)c2)cc1OC [Cisatracurium Besylate] (concentration: 25 µM) | 1.004 ± 0.009 | 0.624 ± 0.064
2 | COc1cc(CNC(=O)CCCC/C=C/C(C)C)ccc1O [Capsaicin] (concentration: 25 µM) | 0.903 ± 0.021 | 0.901 ± 0.08
3 | CC1=C(/C=C/C(C)=C/C=C/C(C)=C\C(=O)O)C(C)(C)CCC1 [Isotretinoin (13-Cis-Retinoic Acid)] (concentration: 25 µM) | 0.864 ± 0.03 | 1.02 ± 0.11
4 | O=S(=O)(O)CCS [Mesna] (concentration: 25 µM) | 1.06 ± 0.026 | 0.769 ± 0.16
5 | NCCCCCC(=O)O [Aminocaproic Acid] (concentration: 25 µM) | 0.976 ± 0.05 | 0.853 ± 0.1
6 | CCc1cccc2c3c([nH]c12)C(CC)(CC(=O)O)OCC3 (centres undefined) [Etodolac] (concentration: 25 µM) | 1.08 ± 0.042 | 0.947 ± 0.018
7 | COc1ccc2c3c1O[C@H]1C[C@@H](O)C=C[C@@]31CCN(C)C2 [Galantamine·HBr] (concentration: 25 µM) | 0.976 ± 0.01 | 0.701 ± 0.14
8 | CCCC(CCC)C(=O)O [Valproic Acid] (concentration: 25 µM) | 0.986 ± 0.028 | 0.728 ± 0.029
9 | CC1=C(/C=C/C(C)=C/C=C/C(C)=C/C(=O)O)C(C)(C)CCC1 [Tretinoin] (concentration: 25 µM) | 0.88 ± 0.031 | 1.02 ± 0.11
10 | Cc1ccnc2c1NC(=O)c1cccnc1N2C1CC1 [Nevirapine] (concentration: 25 µM) | 0.924 ± 0.051 | 0.476 ± 0.11
11 | CNCCCN1c2ccccc2CCc2ccccc21 [Desipramine·HCl] (concentration: 25 µM) | 0.9721 ± 0.0012 | 0.721 ± 0.066
12 | CC[C@H]1OC(=O)[C@H](C)[C@@H](O[C@H]2C[C@@](C)(OC)[C@@H](O)[C@H](C)O2)[C@H](C)[C@@H](O[C@@H]2O[C@H](C)C[C@H](N(C)C)[C@H]2O)[C@](C)(O)C[C@@H](C)CN(C)[C@H](C)[C@@H](O)[C@]1(C)O [Azithromycin] (concentration: 25 µM) | 0.948 ± 0.027 | 0.628 ± 0.078
13 | CNNCc1ccc(C(=O)NC(C)C)cc1 [Procarbazine·HCl] (concentration: 25 µM) | 1.01 ± 0.053 | 0.822 ± 0.1
14 | NC(=O)N1c2ccccc2C=Cc2ccccc21 [Carbamazepine] (concentration: 25 µM) | 0.955 ± 0.044 | 1.14 ± 0.065
15 | Nc1nc2[nH]cc(CCc3ccc(C(=O)N[C@@H](CCC(=O)O)C(=O)O)cc3)c2c(=O)[nH]1 [Pemetrexed Disodium] (concentration: 2.5 µM) | 1.4 ± 0.058 | 0.247 ± 0.028
16 | CC(=O)[C@H]1CC[C@H]2[C@@H]3CCC4=CC(=O)CC[C@]4(C)[C@H]3CC[C@]12C [Progesterone] (concentration: 25 µM) | 1 ± 0.045 | 0.755 ± 0.052
17 | COCC1=C(C(=O)OC(C)OC(=O)OC(C)C)N2C(=O)[C@@H](NC(=O)/C(=N\OC)c3csc(N)n3)[C@H]2SC1 (some centres undefined) [Cefpodoxime Proxetil] (concentration: 25 µM) | 0.94 ± 0.021 | 0.872 ± 0.045
18 | COc1cc(C)c(/C=C/C(C)=C/C=C/C(C)=C/C(=O)O)c(C)c1C [Acitretin] (concentration: 25 µM) | 0.883 ± 0.021 | 0.625 ± 0.11
19 | Cc1cn(-c2cc(NC(=O)c3ccc(C)c(Nc4nccc(-c5cccnc5)n4)c3)cc(C(F)(F)F)c2)cn1 [Nilotinib] (concentration: 25 µM) | 0.979 ± 0.037 | 0.762 ± 0.086
20 | NC(=O)N[C@@H](CCC(=O)O)C(=O)O [Carglumic Acid] (concentration: 25 µM) | 0.936 ± 0.037 | 0.806 ± 0.1
21 | CC(C)NCC(O)COc1ccc(CC(N)=O)cc1 (racemic) [(±)-Atenolol] (concentration: 25 µM) | 0.836 ± 0.018 | 1.14 ± 0.087
22 | NC(=O)C(c1ccccc1)(c1ccccc1)[C@@H]1CCN(CCc2ccc3c(c2)CCO3)C1 [Darifenacin·HBr] (concentration: 25 µM) | 1.02 ± 0.015 | 0.723 ± 0.087
23 | CC1=C(C(=O)O)N2C(=O)[C@@H](NC(=O)[C@H](N)c3ccc(O)cc3)[C@H]2SC1 [Cefadroxil] (concentration: 25 µM) | 0.937 ± 0.014 | 0.895 ± 0.079
24 | Nc1ccn(C[C@@H](CO)OCP(=O)(O)O)c(=O)n1 [Cidofovir] (concentration: 25 µM) | 1.13 ± 0.057 | 0.593 ± 0.094
25 | O=C1O[C@H]([C@@H](O)CO)C(O)=C1O [L-Ascorbic Acid] (concentration: 25 µM) | 1 ± 0.029 | 0.836 ± 0.068
26 | CC(C)c1ccc2oc3nc(N)c(C(=O)O)cc3c(=O)c2c1 [Amlexanox] (concentration: 25 µM) | 0.923 ± 0.018 | 0.469 ± 0.12

Row | Compound | mean cell size (Jurkat [1]) | cell count (Jurkat [2])
27 | CC(C)OC(=O)CCC/C=C\C[C@@H]1[C@@H](/C=C/[C@@H](O)COc2cccc(C(F)(F)F)c2)[C@H](O)C[C@@H]1O [Travoprost] (concentration: 25 µM) | 0.92 ± 0.022 | 0.668 ± 0.084
28 | Nc1nc2c(ncn2COC(CO)CO)c(=O)[nH]1 [Ganciclovir] (concentration: 25 µM) | 1.022 ± 0.0079 | 0.51 ± 0.1
29 | Nc1ccc(C(=O)O)c(O)c1 [4-Aminosalicylic Acid] (concentration: 25 µM) | 0.914 ± 0.016 | 0.844 ± 0.14
30 | CC(=O)[C@@]1(O)CC[C@H]2[C@@H]3C[C@H](C)C4=CC(=O)C=C[C@]4(C)[C@@]3(F)[C@@H](O)C[C@@]21C [Fluorometholone] (concentration: 25 µM) | 0.914 ± 0.06 | 0.639 ± 0.12
31 | C[C@](N)(Cc1ccc(O)c(O)c1)C(=O)O [Methyldopa Sesquihydrate (L-Α-Methyl-Dopa Sesquihyrate)] (concentration: 25 µM) | 0.958 ± 0.027 | 0.834 ± 0.052
32 | C[N+](C)(C)CC(=O)O [Betaine] (concentration: 25 µM) | 0.945 ± 0.047 | 0.449 ± 0.066
33 | COc1cc2nc(N(C)CCCNC(=O)C3CCCO3)nc(N)c2cc1OC (centres undefined) [Alfuzosin] (concentration: 25 µM) | 0.952 ± 0.029 | 0.41 ± 0.14
34 | NC(=O)OCC(COC(N)=O)c1ccccc1 [Felbamate] (concentration: 25 µM) | 1.02 ± 0.053 | 0.755 ± 0.16
35 | CCCNC(=O)NS(=O)(=O)c1ccc(Cl)cc1 [Chlorpropamide] (concentration: 25 µM) | 1.04 ± 0.021 | 1.02 ± 0.048
36 | Cc1cn([C@@H]2C[C@@H](O)[C@H](CO)O2)c(=O)[nH]c1=O [Telbivudine] (concentration: 25 µM) | 0.927 ± 0.037 | 1.04 ± 0.17
37 | Cc1onc(-c2ccccc2Cl)c1C(=O)N[C@@H]1C(=O)N2[C@@H]1SC(C)(C)[C@@H]2C(=O)O [Cloxacillin·Na] (concentration: 25 µM) | 0.99 ± 0.031 | 0.703 ± 0.056
38 | NS(=O)(=O)c1cc2c(cc1C(F)(F)F)NC(Cc1ccccc1)NS2(=O)=O (centres undefined) [Bendroflumethiazide] (concentration: 25 µM) | 0.957 ± 0.041 | 0.902 ± 0.08
39 | NCCc1ccc(O)c(O)c1 [Dopamine·HCl] (concentration: 25 µM) | 0.951 ± 0.029 | 0.909 ± 0.097
40 | CN1[C@@H]2CC[C@H]1C[C@@H](OC(c1ccccc1)c1ccccc1)C2 [Benztropine Mesylate] (concentration: 25 µM) | 0.976 ± 0.054 | 0.666 ± 0.17
41 | CCCCc1nc(Cl)c(CO)n1Cc1ccc(-c2ccccc2-c2nnn[nH]2)cc1 [Losartan Potassium] (concentration: 25 µM) | 0.922 ± 0.041 | 0.418 ± 0.1
42 | Nc1ccc(S(=O)(=O)c2ccc(N)cc2)cc1 [Dapsone] (concentration: 25 µM) | 0.9573 ± 0.0072 | 0.976 ± 0.1
43 | O=P(O)(O)C(O)(Cc1cccnc1)P(=O)(O)O [Risredonic Acid] (concentration: 25 µM) | 0.964 ± 0.048 | 0.428 ± 0.091
44 | O=c1n(CCCN2CCN(c3cccc(Cl)c3)CC2)nc2ccccn12 [Trazodone·HCl] (concentration: 25 µM) | 0.967 ± 0.045 | 0.878 ± 0.048
45 | COc1nc(N)nc2c1ncn2[C@@H]1O[C@H](CO)[C@@H](O)[C@@H]1O [Nelarabine] (concentration: 25 µM) | 1.4 ± 0.014 | 0.201 ± 0.029
46 | COc1ccc2cc(CCC(C)=O)ccc2c1 [Nabumetone] (concentration: 25 µM) | 0.938 ± 0.032 | 0.888 ± 0.058
47 | CN1C(C(=O)Nc2ccccn2)=C(O)c2ccccc2S1(=O)=O [Piroxicam] (concentration: 25 µM) | 0.9597 ± 0.0066 | 0.738 ± 0.07
48 | C[C@@H]1C[C@H]2[C@@H]3CCC4=CC(=O)C=C[C@]4(C)[C@@]3(F)[C@@H](O)C[C@]2(C)[C@@]1(O)C(=O)CO [Dexamethasone] (concentration: 25 µM) | 0.917 ± 0.019 | 0.819 ± 0.11
49 | C[C@H](CCC(=O)O)[C@H]1CC[C@H]2[C@@H]3[C@@H](O)C[C@@H]4C[C@H](O)CC[C@]4(C)[C@H]3CC[C@]12C [Ursodiol] (concentration: 25 µM) | 1.01 ± 0.031 | 0.718 ± 0.096
50 | CCC1=C[C@@H]2CN(C1)Cc1c([nH]c3ccccc13)[C@@](C(=O)OC)(c1cc3c(cc1OC)N(C)[C@H]1[C@@](O)(C(=O)OC)[C@H](OC(C)=O)[C@]4(CC)C=CCN5CC[C@]31[C@@H]54)C2 [Vinorelbine] (concentration: 250 nM) | 0.941 ± 0.031 | 0.559 ± 0.048
51 | C[C@H]1C[C@@H]2[C@H]([C@@H](O)C[C@@]3(C)[C@H]2CC[C@]3(O)C(=O)CO)[C@@]2(C)C=CC(=O)C=C12 [Methylprednisolone] (concentration: 25 µM) | 0.908 ± 0.013 | 0.873 ± 0.025
52 | Nc1ccn([C@@H]2O[C@H](CO)[C@@H](O)C2(F)F)c(=O)n1 [Gemcitabine·HCl] (concentration: 25 nM) | 1.12 ± 0.024 | 0.427 ± 0.09
